This note sets out measurements from PubChem BioAssay.

The nature of experiment [1]: antimalarial activity against Dd2 strain (AID 2302;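 active = growth inhibition above 50% at the single 2 µM test dose, taken to imply half-maximal potency below 2 µM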;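 also: 0% = DMSO untreated growth and 100% = chloroquine plus artemisinin killed control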). The conditions noted are these: P. falciparum Dd2 in RBCs, LDH growth readout, 72 h; at 2 µM; stronger effect = higher value.
Experiment [2] in a line: HepG2 cytotoxicity, primary screen, cytotoxicity control for P. falciparum antimalarial project, cell-based, ATP luminescence (AID 2303;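 active = inhibition above 50%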;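 also: 0% = DMSO wells and 100% = digitonin-killed cells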). The conditions noted are these: HepG2 viability, 24-48 h, at 10 µM, stronger effect = higher value.
For experiment [3], the target named is L-lactate dehydrogenase (Plasmodium falciparum (isolate CDC / Honduras)) (UniProt Q27743). Description: PfLDH activity inhibition – cell lysate, 3D7 strain, counter-screen for P. falciparum growth inhibition project (AID 2304).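 Also: 0% = vehicle and 100% = reference inhibitor.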 The conditions noted are these: P. falciparum 3D7 crude extract, LDH APAD/NBT absorbance; at 2 µM; stronger effect = higher value. On the technique in general: Counterscreens check selectivity or assay interference.

Experiment [4] in a line: inhibition of 3D7 malaria parasite growth – strain 3D7 (AID 2306).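 Also: 0% = DMSO wells and 100% = chloroquine plus artemisinin control wells.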 The note with it: P. falciparum 3D7 erythrocytic growth, LDH absorbance, 72 h; at 2 µM; stronger effect = higher value.
Experiment [5] deals with Calcium-dependent protein kinase 1 (Plasmodium falciparum (isolate 3D7)) (UniProt P62344). Description: PfCDPK1 kinase inhibitors, biochemical, TCAMS library (AID 1159585; cut-off not given, nearly all actives have IC50 up to about 0.98 µM;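 also: inhibitors leave more ATP so luminescence rises with inhibition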). The conditions noted are these: recombinant PfCDPK1, Kinase-Glo ATP depletion luminescence.
Experiment [6] concerns the target Plasmodium falciparum protein kinase 6 (PK6, PF3D7_1337100) (UniProt Q8IDW1). The experiment is described as follows: PfPK6 kinase inhibitors, biochemical, TCAMS library (AID 1159586). The note with it: recombinant PfPK6, Kinase-Glo ATP depletion luminescence. A general note: Kinase-Glo reads ATP consumption through a luciferase reaction.
The target in experiment [7] is Protein kinase 7 (PK7), Plasmodium falciparum 3D7 (PF3D7_0213400) (UniProt Q7YTF7). Description: inhibition of Plasmodium PK7 catalytic activity – biochemical, TCAMS antimalarial set, Kinase-Glo luminescence (AID 1159587). The note with it: recombinant PfPK7, Kinase-Glo ATP depletion luminescence.
The target of experiment [8] is Calcium-dependent protein kinase 4 (Plasmodium falciparum (isolate 3D7)) (UniProt Q8IBS5). The experiment is described as follows: PfCDPK4 kinase inhibitors, biochemical, TCAMS library (AID 1159588; cut-off not given, nearly all actives have IC50 up to about 0.91 µM). The note with it: recombinant PfCDPK4, Kinase-Glo ATP depletion luminescence.
In experiment [9] the test system is Aerobactin synthetase IucA (Klebsiella pneumoniae). The experiment is described as follows: IucA aerobactin synthetase inhibitors, biochemical, Tocris library, absorbance (AID 1345561).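 Also: 100% = enzyme without compound and 0% = no enzyme.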 The note with it: purified IucA enzyme assay, absorbance (OD) read-out; stronger effect = lower value;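 tested at 8 µM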.
The nature of experiment [10]: sensitizers of A549 cells to miR-34 induction, primary screen, imaging, A549 dox-inducible miR-34, nuclei and caspase counts (AID 1347080;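 active = compounds whose cell count with miR-34 switched on is under 0.7 times the count with it off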). The conditions noted are these: A549 miR-34 inducible, Hoechst nuclei count, 48 h.
Experiment [11] can be described thus: viability rescue of complex I mutant cybrids, primary screen, cell-based, galactose medium, ATP luminescence (AID 1645843;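 active = z-score of at least 1.8 in each of two replicates, scored against plate mean and spread of sample wells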;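 also: positive z means more ATP and so rescue of galactose-driven cybrid death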). The note with it: complex I mutant cybrid cells, 72 h, stronger effect = higher value.
A short description of experiment [12]: growth inhibition of DIPG glioma cells, dose response, cell-based, SU-DIPG-XVII, MIPE5.0, CellTiter-Glo, qHTS (AID 1347060; cut-off not given, nearly all actives have AC50 up to about 26 µM;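 also: cells exposed to compound for 48 hours before viability readout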). The conditions noted are these: SU-DIPG-XVII viability, CellTiter-Glo ATP luminescence.
Experiment [13] can be described thus: growth inhibition of DIPG glioma cells, dose response, cell-based, SU-DIPG-XIII, MIPE4.0, CellTiter-Glo, qHTS (AID 1347061; cut-off not given, nearly all actives have AC50 up to about 37 µM;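 also: cells exposed to compound for 48 hours before readout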). The note with it: SU-DIPG-XIII viability, CellTiter-Glo ATP luminescence. (In general: Cellular ATP, detected with luciferase, serves as a proxy for viable cell number.)
The nature of experiment [14]: growth inhibition of DIPG glioma cells, dose response, cell-based, JHH-DIPG-1, MIPE4.0, CellTiter-Glo, qHTS (AID 1347062; cut-off not given, nearly all actives have AC50 up to about 27 µM;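 also: cells exposed to compound for two days before readout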). The conditions noted are these: JHH-DIPG-1 viability, CellTiter-Glo ATP luminescence.
The nature of experiment [15]: growth inhibition of DIPG glioma cells, dose response, cell-based, SU-DIPG-IV, MIPE4.0, CellTiter-Glo, qHTS (AID 1347063; cut-off not given, nearly all actives have AC50 up to about 30 µM;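 also: compound exposure lasted 48 hours before the viability readout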). The conditions noted are these: SU-DIPG-IV viability, CellTiter-Glo ATP luminescence.
Experiment [16] can be described thus: growth inhibition of DIPG glioma cells, dose response, cell-based, SU-DIPG-XIII, MIPE5.0, CellTiter-Glo, qHTS (AID 1347064; cut-off not given, nearly all actives have AC50 up to about 23 µM;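 also: cells exposed to compound for 48 hours before the viability read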). The conditions noted are these: SU-DIPG-XIII viability, CellTiter-Glo ATP luminescence.
Experiment [17] in a line: viability loss in pontine glioma line – cell-based, SU-DIPG-XXV, MIPE5.0, CellTiter-Glo, qHTS, dose response (AID 1347065; cut-off not given, nearly all actives have AC50 up to about 26 µM;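 also: cells exposed to compound for 48 hours before ATP readout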). The conditions noted are these: CellTiter-Glo ATP luminescence.
Experiment [18] is described as follows: JHH-DIPG-1 glioma cell viability, MIPE5.0 library, CellTiter-Glo luminescence, qHTS (AID 1347067; cut-off not given, nearly all actives have AC50 up to about 26 µM;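 also: cells exposed to compound for 48 hours before readout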). The note with it: JHH-DIPG-1 glioma viability, CellTiter-Glo ATP luminescence.
Experiment [19] can be described thus: SU-DIPG-XXV glioma cell viability, MIPE5.0 library, qHTS (AID 1347068; cut-off not given, nearly all actives have IC50 up to about 30 µM;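 also: cells exposed to compound for 48 hours before viability readout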).
Experiment [20] in a line: survival rescue of mitochondrial mutant cells in low glucose, primary screen, MELAS cybrids, Rieske KO mouse fibroblasts, CellTiter-Glo (AID 1508586;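 active = mean z-score across replicates of 1.96 or higher in either the MELAS or the Rieske mutant cell line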;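 also: z relative to plate mean and SD of compound and empty wells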).
The mark [21] stands for this setting: stronger effect = lower value, cell number ratio, induced over uninduced.
Where [22] appears, read: measured here: relative caspase fold change +Dox/-Dox.
Setting [23] is: measured here: total cells with miR-34 induction, stronger effect = lower value.
The mark [24] stands for this setting: measured here: total cells without miR-34 induction.

Records with an inconclusive call do not appear. For some of these results: Results with a measured potency or affinity are listed apart. Active and inactive are the calls of the source. Unless noted, no rule for the calls is given here.

The inhibition is the drop in the measured response relative to a control, in per cent. As usually defined, the remaining activity is the signal under treatment as a percentage of the control signal. Broadly, the AC50 is the midpoint of the concentration-response curve, whichever way the signal moves. The IC50 is the midpoint of a concentration-inhibition curve.

Sequence of Protein kinase 7 (PK7), Plasmodium falciparum 3D7 (PF3D7_0213400) (Q7YTF7 1-343): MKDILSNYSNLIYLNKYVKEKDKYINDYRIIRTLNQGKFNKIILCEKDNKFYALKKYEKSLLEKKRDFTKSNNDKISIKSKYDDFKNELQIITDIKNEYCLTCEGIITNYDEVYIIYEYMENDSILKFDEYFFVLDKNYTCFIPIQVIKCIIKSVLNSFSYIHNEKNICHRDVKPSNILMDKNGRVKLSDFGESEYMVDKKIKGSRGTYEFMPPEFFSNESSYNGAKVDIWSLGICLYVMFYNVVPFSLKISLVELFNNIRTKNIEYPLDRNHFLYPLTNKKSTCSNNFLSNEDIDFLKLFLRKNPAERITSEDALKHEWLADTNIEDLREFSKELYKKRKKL
Sequence of Calcium-dependent protein kinase 4 (Plasmodium falciparum (isolate 3D7)) (Q8IBS5 whole entry, looked up): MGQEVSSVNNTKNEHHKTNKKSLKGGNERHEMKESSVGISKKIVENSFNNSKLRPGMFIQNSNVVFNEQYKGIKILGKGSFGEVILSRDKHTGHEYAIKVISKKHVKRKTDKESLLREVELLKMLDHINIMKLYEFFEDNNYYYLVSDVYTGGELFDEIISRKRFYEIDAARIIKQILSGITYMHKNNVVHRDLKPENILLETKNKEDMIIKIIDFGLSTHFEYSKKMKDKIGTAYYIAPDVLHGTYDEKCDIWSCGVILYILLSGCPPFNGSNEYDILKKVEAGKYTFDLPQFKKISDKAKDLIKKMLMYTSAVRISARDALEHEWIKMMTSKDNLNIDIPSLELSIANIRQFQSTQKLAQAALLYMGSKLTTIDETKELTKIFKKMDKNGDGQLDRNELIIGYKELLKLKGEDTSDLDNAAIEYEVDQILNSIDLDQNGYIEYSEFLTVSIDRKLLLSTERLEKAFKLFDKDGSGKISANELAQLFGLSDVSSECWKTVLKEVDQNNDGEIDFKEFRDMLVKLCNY
Sequence of L-lactate dehydrogenase (Plasmodium falciparum (isolate CDC / Honduras)) (Q27743 whole entry, looked up): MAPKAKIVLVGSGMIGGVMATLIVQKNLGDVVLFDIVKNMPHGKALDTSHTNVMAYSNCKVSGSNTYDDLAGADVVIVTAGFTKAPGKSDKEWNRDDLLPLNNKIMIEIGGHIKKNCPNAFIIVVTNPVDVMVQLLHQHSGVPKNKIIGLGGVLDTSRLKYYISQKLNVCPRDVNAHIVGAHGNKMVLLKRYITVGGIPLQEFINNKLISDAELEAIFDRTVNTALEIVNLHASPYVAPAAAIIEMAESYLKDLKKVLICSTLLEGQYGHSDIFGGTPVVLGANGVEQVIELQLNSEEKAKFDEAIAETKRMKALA
Sequence of Plasmodium falciparum protein kinase 6 (PK6, PF3D7_1337100) (Q8IDW1 1-305): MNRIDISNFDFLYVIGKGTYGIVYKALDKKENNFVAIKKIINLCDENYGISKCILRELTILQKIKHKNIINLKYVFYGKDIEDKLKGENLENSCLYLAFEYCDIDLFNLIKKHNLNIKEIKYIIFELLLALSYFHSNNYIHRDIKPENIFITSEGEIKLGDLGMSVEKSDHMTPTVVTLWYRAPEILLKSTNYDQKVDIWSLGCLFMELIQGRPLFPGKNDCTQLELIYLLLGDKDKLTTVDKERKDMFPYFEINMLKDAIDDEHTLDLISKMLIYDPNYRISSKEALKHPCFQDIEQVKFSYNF
Sequence of Calcium-dependent protein kinase 1 (Plasmodium falciparum (isolate 3D7)) (P62344 whole entry, looked up): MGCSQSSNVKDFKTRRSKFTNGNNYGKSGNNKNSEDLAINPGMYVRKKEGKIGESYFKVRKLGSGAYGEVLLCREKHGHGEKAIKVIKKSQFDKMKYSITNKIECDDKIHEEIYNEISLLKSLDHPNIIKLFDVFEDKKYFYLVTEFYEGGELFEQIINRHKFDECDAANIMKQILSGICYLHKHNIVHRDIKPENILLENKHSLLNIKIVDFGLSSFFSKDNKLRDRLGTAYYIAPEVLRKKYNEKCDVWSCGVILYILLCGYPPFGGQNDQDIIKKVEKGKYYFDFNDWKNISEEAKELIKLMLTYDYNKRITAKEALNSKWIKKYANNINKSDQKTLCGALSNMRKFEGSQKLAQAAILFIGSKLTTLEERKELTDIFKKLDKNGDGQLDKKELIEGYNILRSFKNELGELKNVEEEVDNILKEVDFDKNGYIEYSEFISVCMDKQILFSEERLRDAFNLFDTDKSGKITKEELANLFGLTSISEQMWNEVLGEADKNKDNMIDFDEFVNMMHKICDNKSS

For `CC1CN(Cc2cccc(-c3ccc(-c4nc5ccc(F)cc5[nH]4)cc3)c2)CC(C)O1` (stereo unspecified), the results for the growth inhibition in [1] and in experiment [4] were 88% (active) and 87% (active), respectively. In addition, the values for the inhibition in [2] and in experiment [3] were 45% (inactive) and -3% (inactive), respectively. In addition, the outcome in experiment [5], in experiment [6], in experiment [7] and in experiment [8] was inactive.

On to `c1ccc(Oc2ccc(Nc3ccnc4cc(-c5ccc(CN6CCOCC6)o5)ccc34)cc2)nc1`, for which the growth inhibition in [1] is 73% (active); in experiment [4], 92% (active). In addition, the values for the inhibition in [2] and in [3] were 5% (inactive) and 0% (inactive), respectively. Besides, the outcome in experiment [5], in experiment [6], in experiment [7] and in experiment [8] was inactive.

On to `Clc1ccc2c(NN=Cc3cccnc3)ccnc2c1`, for which the growth inhibition in experiment [1] is 86% (active); in [4], 100% (active). In addition, the inhibition is -9% (inactive) in [2] and 3% (inactive) in experiment [3]. Besides, the outcome in experiment [5], in [6], in experiment [7] and in experiment [8] was inactive.

For the molecule `Oc1ccc(OCc2ccccn2)cc1`, the growth inhibition in experiment [1] was 0% (inactive); in experiment [4], 98% (active). Besides, the values for the inhibition in [2] and in [3] were 5% (inactive) and 2% (inactive), respectively. Also, the outcome in experiment [5], in [6], in experiment [7] and in experiment [8] was inactive.

For `O=c1cc(NCCCNCc2cc(F)cc(C(F)(F)F)c2)[nH]c2ccccc12`, the figures for the growth inhibition in experiment [1] and in [4] were 15% (inactive) and 92% (active), respectively. Moreover, the inhibition was -6% (inactive) in experiment [2] and 1% (inactive) in experiment [3]. Also, the outcome in [5], in experiment [6], in experiment [7] and in experiment [8] was inactive.

In the case of `Nc1nc(NCC2CCC(CNS(=O)(=O)c3cccc4ccccc34)CC2)nc2ccccc12` (stereo unspecified), the growth inhibition in [1] was 42% (inactive); in [4], 97% (active). Moreover, the values for the inhibition in experiment [2] and in [3] were 9% (inactive) and 7% (inactive), respectively. In addition, the outcome in experiment [5], in experiment [6], in experiment [7] and in [8] was inactive. In [9], the remaining activity is 92.3% (inactive). Besides, the fold change was 0.954 (inactive) in experiment [10] (setting [21]) and 0.891 in experiment [10] (setting [22]). For the same molecule, the cell count in experiment [10] (setting [23]) turned out to be 322; in experiment [10] (setting [24]), 338. Besides, in experiment [11], the z-score was -0.705 (inactive).

On to `CCS(=O)(=O)Nc1ccc2[nH]c(O)c(C(=Nc3ccc(CN4CCCCC4)cc3)c3ccccc3)c2c1`, for which the growth inhibition in experiment [1] was 74% (active); in experiment [4], 87% (active). In addition, the inhibition is 53% (active) in experiment [2] and 6% (inactive) in [3]. For the same molecule, the result in experiment [5], in experiment [6], in experiment [7] and in experiment [8] was inactive. Besides, the AC50 in experiment [12] was 263 nM (active); in experiment [13], 662 nM (active); in experiment [14], 5900 nM (active); in [15], 5900 nM (active); in [16], 263 nM (active); in experiment [17] it was 83.3 nM (active). Also, in experiment [18], the AC50 is 742 nM (active). In addition, in experiment [19], the IC50 is 468 nM (active). For the same molecule, the fold change in [10] (setting [21]) is 1 (inactive); in experiment [10] (setting [22]) it was 0.435. Also, the cell count stood at 720 in [10] (setting [23]) and 718 in [10] (setting [24]). Moreover, the z-score in experiment [20] (MELAS cybrid survival, CellTiter-Glo 48 h, stronger effect = higher value) was 0.158 (inactive); in [20] (Rieske KO mouse fibroblast survival, CellTiter-Glo 72 h), -2.81.
